This is part of a sample that, as a whole, favours compounds with a hit. Of some 83,000 tested, about 20% had one in any assay.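 Each cell line was grown in a 96-well plate and treated with one concentration of compound for 48 hours. Values below 10 were considered active.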 Active and inactive are the calls of the source.
Key:
Test in all cases: NCI-60 one-dose screen, 48 h (100 = growth as untreated, 0 = no growth, -100 = all killed)
Conditions in all cases: 10 µM unless noted
SR leukemia = tested on: SR leukemia
RPMI-8226 leukemia = tested on: RPMI-8226 leukemia
OVCAR-8 ovarian = tested on: OVCAR-8 ovarian
OVCAR-5 ovarian = tested on: OVCAR-5 ovarian
OVCAR-4 ovarian = tested on: OVCAR-4 ovarian
IGROV1 ovarian = tested on: IGROV1 ovarian
OVCAR-3 ovarian = tested on: OVCAR-3 ovarian
HS 578T breast = tested on: HS 578T breast
NCI/ADR-RES ovarian = tested on: NCI/ADR-RES ovarian
T-47D breast = tested on: T-47D breast
BT-549 breast = tested on: BT-549 breast
MDA-MB-435 melanoma = tested on: MDA-MB-435 melanoma
SW-620 colon = tested on: SW-620 colon
MCF7 breast = tested on: MCF7 breast
HCT-116 colon = tested on: HCT-116 colon
HCC-2998 colon = tested on: HCC-2998 colon
KM12 colon = tested on: KM12 colon
SK-OV-3 ovarian = tested on: SK-OV-3 ovarian

SMILES | growth (SR leukemia) | growth (RPMI-8226 leukemia) | growth (OVCAR-8 ovarian) | growth (OVCAR-5 ovarian) | growth (OVCAR-4 ovarian) | growth (IGROV1 ovarian) | growth (OVCAR-3 ovarian) | growth (HS 578T breast) | growth (NCI/ADR-RES ovarian) | growth (T-47D breast) | growth (BT-549 breast) | growth (MDA-MB-435 melanoma) | growth (SW-620 colon) | growth (MCF7 breast) | growth (HCT-116 colon) | growth (HCC-2998 colon) | growth (KM12 colon) | growth (SK-OV-3 ovarian)
O=C1NC(=C(Cl)Cl)/C(=N/S(=O)(=O)N2CCC(C3(C(F)(F)F)N=N3)CC2)N1 | 13.3% (inactive) | 23.9% (inactive) | 96.2% (inactive) | 105% (inactive) | 98.1% (inactive) | 43.5% (inactive) | 40% (inactive) | 95.8% (inactive) | 106% (inactive) | 47.5% (inactive) | 99.4% (inactive) | 70.7% (inactive) | -36.4% (active) | 74.6% (inactive) | 95.4% (inactive) | 60.5% (inactive) | 93.7% (inactive) | –
O=C1CS/C(=N\Nc2cc(=O)[nH]c3ccccc23)N1c1ccccc1 | 77.9% (inactive) | 88.4% (inactive) | 94% (inactive) | 95.6% (inactive) | 97% (inactive) | 89.1% (inactive) | 99.8% (inactive) | 97.1% (inactive) | 91.3% (inactive) | 89.6% (inactive) | 95.3% (inactive) | 82.9% (inactive) | 92.9% (inactive) | 92% (inactive) | 89.7% (inactive) | 96% (inactive) | 98.8% (inactive) | –
N=C(N)c1ccc(-c2cc(Cl)cc(Cl)c2)cn1 | 55% (inactive) | 82.8% (inactive) | 99.2% (inactive) | 89.4% (inactive) | 97.1% (inactive) | 89.1% (inactive) | 97.4% (inactive) | 87.2% (inactive) | 94.2% (inactive) | 83.7% (inactive) | 94.5% (inactive) | 56.7% (inactive) | 82.6% (inactive) | 75.9% (inactive) | 92% (inactive) | 67.5% (inactive) | 89.8% (inactive) | –
CC(=O)Oc1csc(N(C(C)=O)c2cc(C(=O)O)cc(C(=O)O)c2)n1 | 114% (inactive) | 43.3% (inactive) | 104% (inactive) | 101% (inactive) | 90.4% (inactive) | 101% (inactive) | 105% (inactive) | 95.3% (inactive) | 99.2% (inactive) | 108% (inactive) | 82.8% (inactive) | 102% (inactive) | 96.1% (inactive) | 95% (inactive) | 91.3% (inactive) | 98.6% (inactive) | 99.8% (inactive) | –
Cc1ccc(Nc2nnc(-c3ccc(Cl)cc3)o2)c(C)c1 | 53% (inactive) | 89.6% (inactive) | 95% (inactive) | 99% (inactive) | 82.1% (inactive) | 87.2% (inactive) | – | 87.9% (inactive) | 45.6% (inactive) | 75.6% (inactive) | – | – | 56.5% (inactive) | 56.9% (inactive) | 83.9% (inactive) | 84.8% (inactive) | 65.7% (inactive) | –
Cc1ccc(-c2nc(C(Cl)Cl)n3nc(-c4ccccc4)cc3n2)cc1 | 87.6% (inactive) | 2.55% (active) | 35.3% (inactive) | 120% (inactive) | 48% (inactive) | 56.4% (inactive) | -83.7% (active) | 31.5% (inactive) | 18.8% (inactive) | -6.55% (active) | 70.8% (inactive) | 15.4% (inactive) | -22.4% (active) | 18.9% (inactive) | 9.65% (active) | 23.3% (inactive) | 0.685% (active) | –
Clc1ccccc1-c1nc2ccccc2[nH]1 | 116% (inactive) | 74% (inactive) | 106% (inactive) | 54.4% (inactive) | 96.9% (inactive) | 108% (inactive) | 102% (inactive) | 113% (inactive) | -4.71% (active) | 89.3% (inactive) | – | 103% (inactive) | 94.6% (inactive) | – | 78.6% (inactive) | 70.9% (inactive) | 97.5% (inactive) | –
Nc1ncnc2c1c(-c1ccc(Oc3ccccc3)cc1)nn2C[C@@H]1SSC[C@@H]1O | -37.4% (active) | 51.5% (inactive) | 69.9% (inactive) | 78.3% (inactive) | 44.6% (inactive) | -6.92% (active) | 3.23% (active) | 56.6% (inactive) | 61.3% (inactive) | -30.9% (active) | 83% (inactive) | -90.9% (active) | 25.4% (inactive) | -4.42% (active) | 7.61% (active) | 56.5% (inactive) | 37.2% (inactive) | –
Cn1c(=O)cc(NC(=O)CN2CCN(c3cc4c(cc3F)c(=O)c(C(=O)O)cn4C3CC3)CC2)[nH]c1=O | 103% (inactive) | 97.3% (inactive) | 98% (inactive) | 95.9% (inactive) | 96.9% (inactive) | 101% (inactive) | 99.5% (inactive) | 103% (inactive) | 98.1% (inactive) | 107% (inactive) | 105% (inactive) | 101% (inactive) | 99.3% (inactive) | 94.2% (inactive) | 103% (inactive) | 100% (inactive) | 101% (inactive) | –
COc1cc(/C=C/c2cc(/C=C/c3ccc(O)c(OC)c3)n(C(N)=O)n2)ccc1O | -3.77% (active) | -44% (active) | -6.69% (active) | -30.7% (active) | -6.24% (active) | 1.18% (active) | -72.7% (active) | -11.3% (active) | 7.68% (active) | -7.56% (active) | – | -46% (active) | 0.998% (active) | -16.4% (active) | -39.2% (active) | 7.85% (active) | 3.47% (active) | –
COc1ccc(-c2cn(-c3cccc(C(=O)/C=C/c4cc(OC)c(OC)c(OC)c4)c3)c(=O)[nH]2)cc1OC | 6.01% (active) | 6.95% (active) | 64.9% (inactive) | 93.6% (inactive) | 85.7% (inactive) | – | 98.2% (inactive) | 87.9% (inactive) | 90.7% (inactive) | 62.9% (inactive) | 85% (inactive) | 83.2% (inactive) | 94.5% (inactive) | 53.3% (inactive) | 63.6% (inactive) | 103% (inactive) | 70.9% (inactive) | –
COc1ccc(-c2ccc(-c3ccc(C(=N)N)cn3)s2)cc1OC | 63.1% (inactive) | 89% (inactive) | 102% (inactive) | 103% (inactive) | 96.1% (inactive) | 101% (inactive) | 109% (inactive) | – | 108% (inactive) | 84.6% (inactive) | 94.4% (inactive) | 103% (inactive) | 90.3% (inactive) | 84.9% (inactive) | 80.2% (inactive) | 109% (inactive) | 95.9% (inactive) | –
ClC(Cl)c1nc(-c2ccccc2)nc2cc(-c3ccccc3)nn12 | 90.7% (inactive) | 17.3% (inactive) | 81.3% (inactive) | 121% (inactive) | 63.4% (inactive) | 67% (inactive) | -9.5% (active) | 63% (inactive) | 54.6% (inactive) | 24.2% (inactive) | 93.3% (inactive) | 94.2% (inactive) | 14.8% (inactive) | 47.9% (inactive) | 29.7% (inactive) | 88.9% (inactive) | 37.3% (inactive) | –
CCCCCCN1CSC(=S)N(CCCCCC)C1 | 104% (inactive) | 86.5% (inactive) | 103% (inactive) | 112% (inactive) | – | 101% (inactive) | 109% (inactive) | 105% (inactive) | 89.9% (inactive) | 96.4% (inactive) | 100% (inactive) | 97.6% (inactive) | 94.2% (inactive) | 102% (inactive) | 86% (inactive) | 96.6% (inactive) | 103% (inactive) | 107% (inactive)
NC(N)=N/N=C/c1ccc(-c2ccc(-c3cc(Cl)cc(Cl)c3)s2)cc1 | 2.59% (active) | -9.01% (active) | 33.1% (inactive) | 90.5% (inactive) | 38.6% (inactive) | -16.7% (active) | -81.5% (active) | 80.8% (inactive) | -19.2% (active) | 28.8% (inactive) | 95.7% (inactive) | – | -66.3% (active) | -39.9% (active) | -75.9% (active) | -17.3% (active) | -62.4% (active) | –
COc1cc(-c2nn(C(=O)NS(=O)(=O)c3ccccc3)cc2-c2ccncc2)ccc1Cl | 89.1% (inactive) | 74.2% (inactive) | 20.4% (inactive) | 99.9% (inactive) | – | 78.6% (inactive) | 106% (inactive) | 79.4% (inactive) | 82.3% (inactive) | 62.6% (inactive) | 53.9% (inactive) | 85.5% (inactive) | 112% (inactive) | 94.6% (inactive) | 84.6% (inactive) | 109% (inactive) | 94.5% (inactive) | 82.1% (inactive)
Oc1ccc2cc(Br)ccc2c1-c1c(O)ccc2cc(Br)ccc12 | 30.9% (inactive) | 64.9% (inactive) | 72.7% (inactive) | 94.1% (inactive) | – | 28% (inactive) | 65.5% (inactive) | 50.2% (inactive) | 56.2% (inactive) | 57.9% (inactive) | – | 63.1% (inactive) | 48.3% (inactive) | 37.1% (inactive) | 33.5% (inactive) | 56.5% (inactive) | 40% (inactive) | 64.7% (inactive)

— PubChem BioAssay (NCI)
